High-throughput results deposited in PubChem BioAssay by several laboratories.
In the library only some 2.8% were active in any assay of this set; here they are far more common.
MITF TRPM1 HTS = activators of MITF-driven TRPM1 promoter reporter, primary screen, cell-based, SK-MEL-5, luciferase, single point; SK-MEL-5 TRPM1-promoter luciferase, 24 h; % of positive control, neutral wells = 0; activation, % at 12.5 µM; 300,000 tested, 0.75% active;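 active = mean activation of at least 80% with every replicate also reaching 80%; inconclusive = mean reaches 80% but some replicate falls short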;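 note: 0% = neutral control wells and 100% = parthenolide positive control wells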
FXN GAA850 act = FXN promoter activators, primary screen, cell-based, luciferase luminescence, HEK293 lucGAA850 | HEK293 lucGAA850 FXN promoter luciferase reporter, 24 h; percent of 10 µM SAHA response | AID 540364, 2011 | activation, % at 6 µM | 360,000 tested, 0.56% active;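 active = activation above the average of all compounds screened plus 3 SD, cutoff fixed separately per campaign, cut at about 7.5% in these data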;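 note: 0% = DMSO wells and 100% = 10 µM SAHA wells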
esBAF inh = Bmi1 luciferase reporter increase in mESCs, primary screen, esBAF inhibitor project, mouse ES cells, Bmi1 luciferase knock-in, single point. reporter increase, % at 12.5 µM. 24 h; 100% = twice the neutral-well signal. 350,000 tested, 2% active. AID 602393, 2012; in the data active = activation above about 40%; inconclusive = no clear call, values can overlap the other calls;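 note: 0% = median of the plate's neutral control wells and 100% = double that signal; a rise in the Bmi1 reporter signal indicates esBAF inhibition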
Wnt act = Wnt/beta-catenin pathway activators, primary screen, cell-based, plate reader, single point; Wnt/beta-catenin reporter cell assay, activator; activation, % at 9.35 µM; 300,000 tested, 1.2% active; AID 743398, 2014; in the data active = activation above about 30%, passing the limit was not always enough; inconclusive = no clear call, values can overlap the other calls;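 note: 0% = neutral control wells and 100% = positive control wells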
Active calls of the source: *; ? = inconclusive; . = no result shown.

SMILES | MITF TRPM1 HTS | FXN GAA850 act | esBAF inh | Wnt act
COc1cc(/C=C(\C#N)C(=O)Nc2cccc(C(=O)O)c2)ccc1OCc1ccc(Cl)cc1 | 33.5 | 3.7 | 7.0 | 34.5*
C[C@H](CO)N1C[C@H](C)[C@H](CN(C)C)Oc2ccc(NC(=O)NC3CCCCC3)cc2CC1=O | . | . | 0.7 | .
C[C@H](CO)N1C[C@H](C)[C@H](CN(C)CC2CCOCC2)Oc2cc(Br)ccc2S1(=O)=O | . | . | -4.4 | .
Cc1cc(C)c(NC(=O)CN)c(C)c1 | -3.9 | 0.2 | . | -2.1
CC1CCN(c2ccc(NC(=O)c3ccc(Br)o3)cc2)CC1 | 78.5 | 3.0 | 55.7* | ?
Cc1ccc(/C=N/Nc2nc(C(C)(C)C)cs2)o1 | 84.7* | 3.1 | ? | 4.6
Cc1ccc(-c2csc(-c3ccncc3)n2)cc1 | 59.1 | 2.7 | . | 10.6
Cn1cc(Br)c(C(=O)Nc2sc3c(c2C(N)=O)CCCC3)n1 | 85.1* | 5.0 | 67.2* | 8.8
C#CCOC(=O)CCCC(=O)Nc1ccccc1OC | 0.6 | -0.2 | 0.5 | 50.1*
CCN(CC)C(NC(=O)Cc1ccccc1)C(Cl)(Cl)Cl (stereo unspecified) | 8.0 | -0.7 | -3.9 | 39.6*
CO[C@H](CN(C)S(=O)(=O)c1ccccc1)[C@@H](C)CN(C(=O)Nc1ccccc1F)[C@@H](C)CO | . | . | -2.5 | .
CCC1CCc2sc(C(=O)NCC3CCCO3)cc2C1 (stereo unspecified) | 76.4 | 2.8 | 66.5* | 55.5*
O=C(CSc1ncccn1)NC(=O)NCc1ccco1 | -11.5 | 1.1 | -6.4 | 35.7*
COc1ccc(-n2nc3ccc(N)cc3n2)cc1 | . | -9.7 | -58.6 | -1.1
Cc1cc(NC(=O)CC2CCCC2)ccc1Br | 63.3 | 2.5 | 65.3* | 12.9
C[C@@H]1CN([C@H](C)CO)C(=O)c2cccc(NC(=O)Nc3ccccc3)c2O[C@@H]1CN(C)Cc1ccc(-c2ccccc2)cc1 | . | . | -2.0 | .
COc1ccc(-c2nc3ccc([N+](=O)[O-])cc3[nH]2)cc1 | 46.9 | 1.6 | . | 50.0*
CCOC(=O)C1(Cc2cccc(OC)c2)CCCN(C(=O)c2cc(CC(C)C)[nH]n2)C1 (stereo unspecified) | 67.8 | 2.3 | . | -0.4
CCc1c(C)nc(SCC(N)=O)c(C#N)c1C | 18.3 | 0.2 | -0.1 | .
CC(=O)N(C)C[C@@H]1Oc2ncc(C#Cc3cccc(F)c3)cc2C(=O)N([C@@H](C)CO)C[C@H]1C | . | . | -1.6 | .
CCOc1ccc(C2C=C(c3ccccc3)Nc3nnnn32)cc1 (stereo unspecified) | . | 1.9 | 51.3* | 43.3*
C[C@@H]1CN([C@@H](C)CO)C(=O)Cc2cc(NC(=O)C3CC3)ccc2O[C@H]1CN(C)CC1CC1 | . | . | 7.5 | .
CC(=O)N(C)C[C@@H]1Oc2ncc(C#Cc3ccccc3)cc2C(=O)N([C@H](C)CO)C[C@@H]1C | . | . | -2.4 | .
COc1cccc(NC(=O)c2cccc(C(=O)Nc3cccc(OC)c3)c2)c1 | . | 2.2 | -0.8 | -0.4
O=C(CSc1ccsc1[N+](=O)[O-])NCc1ccco1 | -4.6 | -0.5 | . | 32.9*
SMILES | MITF TRPM1 HTS | FXN GAA850 act | esBAF inh | Wnt act
Cc1ccc2[nH]c(C(=O)N3CCOCC3)cc2c1 | 0.2 | 1.1 | 5.4 | 5.1
COc1ccc(NC(=O)c2oc3ccccc3c2NC(=O)C2CCCO2)cc1OC (stereo unspecified) | 23.6 | 2.7 | 63.3* | -3.0
Cc1cc(C)n2nc(-c3ccccc3)cc2n1 | 11.7 | 4.5 | 42.7* | 12.0
Cc1ccc(C(=O)Nc2ncccc2S(=O)(=O)c2ccccc2)cc1 | 100.4* | 3.5 | 113.0* | 20.2
CCOC(=O)C(CNc1ccc(OCc2ccccc2)cc1)NC(=O)c1ccccc1 (stereo unspecified) | . | . | . | 43.9*
COc1ccc(N(C)C(=O)c2cc3c(s2)-c2c(C)cccc2OC3)c(OC)c1 | -4.9 | 1.5 | 8.3 | -12.1
O=c1c2cccc(Cl)c2nc2n1Cc1ccccc1-2 | . | 0.9 | . | 39.1*
Cc1cccc(NC(=S)Nc2ccccn2)c1 | 25.6 | 3.3 | . | 59.5*
C[C@@H]1CN([C@H](C)CO)C(=O)c2cc(C3=CCCC3)cnc2O[C@H]1CN(C)Cc1ccccn1 | . | . | -5.3 | .
O=C1NC(Cc2c[nH]c3ccccc23)C(=O)N1Cc1ccccc1 (stereo unspecified) | -12.6 | 1.1 | -0.9 | -7.7
O=C(NCC1CCCN1S(=O)(=O)c1cccs1)C(=O)Nc1ccccc1F (stereo unspecified) | . | 3.1 | 25.1 | -3.6
O=C(Cn1cnc2c(oc3ccccc32)c1=O)c1ccccc1 | . | 1.4 | 69.6* | 48.5*
Nc1ccccc1C(=O)NNC1=C(C(=O)C(F)(F)F)CCC1 | . | 2.3 | . | 68.5*
